# According to PubChem BioAssay:
# System: Neuregulin-1 EGF-like domain
# Assay: binders of neuregulin-1 EGF-like domain, primary screen, biochemical, small-molecule microarray, 635 nm fluorescence (AID 1081);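 also: binding of the protein to compounds printed on small-molecule microarray slides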
# Conditions: small-molecule microarray binding, higher = more signal
row,SMILES,composite z-score
1,O=C1c2ccccc2[C@](Cc2ccccc2I)(C(=O)O)[C@H](c2ccc(CO)cc2)N1Cc1ccccc1C(F)(F)F,1.26
2,C=CCN1C(=O)[C@@]2(O[C@@H](CCO)[C@H]([Si](C)(C)c3ccc(OC)cc3)[C@H]2C)c2cc(NC(C)=O)ccc21,1.2
3,O=C1O[C@@H](c2ccccc2)[C@@H](c2ccccc2)N2[C@@H](c3ccc(O)cc3)[C@]3(C(=O)Nc4ccccc43)[C@@H](C(=O)NC[C@H](O)c3ccccc3)[C@H]12,0.552
4,C=C(CCCC)C(=O)CC[C@@H](OC(=O)c1ccccc1-c1ccccc1C(=O)O)c1ccc(CO)o1,0.989
5,COCCOC(=O)N1C(=O)[C@@]2(c3cc(C#CCCO)ccc31)[C@H](c1ccc(O)cc1)N1[C@H](c3ccccc3)[C@H](c3ccccc3)OC(=O)[C@H]1[C@@H]2C(=O)N1CCCCCCC1,1.14
6,O=C(NCC(O)CO)[C@]1(CCS(=O)(=O)c2ccccc2)N=C(c2ccc(OCCCO)cc2)O[C@@H]1c1ccccc1 (stereo not given in full),1.3
7,CC(C)NC(=O)[C@@H]1c2ccccc2C(=O)N(C2CCCCC2)[C@H]1c1ccc(CO)cc1,1
8,CCOC(=O)C=Cc1cccc(OC)c1O,0.189
9,NC(=O)NCC#Cc1ccc2c(c1)[C@]1(C(=O)N2)[C@H](C(=O)NC[C@H](O)c2ccccc2)[C@H]2C(=O)O[C@H](c3ccccc3)[C@H](c3ccccc3)N2[C@@H]1c1ccccc1OCCO,0.997
10,CN1C(=O)C2C(C1=O)C1C=C(c3ccc(CO)cc3)C2C(C2CC2)N1Cc1cc2c(cc1Br)OCO2 (stereo not given),1.24
